Assay results from the supplement of paper PMC8728848.
The sample as a whole holds a higher share of the strongest signals than the screen did.

Experiments:
Experiment in all cases: glycan array binding signal (z-score within array); higher = stronger binding
Details in all cases: glycan notation: IUPAC condensed, linker removed
Fuc(a1-2)Gal = target: Fuc(a1-2)Gal
Method in brief: (§1)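 The binding signal is a Z-score computed within each array. Data were drawn from 3228 arrays in the Consortium for Functional Glycomics database, restricted to those with a known protein sequence. Scores were averaged over arrays of the same protein sequence at different concentrations or buffers, and over linkers, and negative values can be taken as non-binding.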

[1] = target: Fuc(a1-2)Gal(b1-4)GlcNAc(b1-2)Man(a1-3)[Fuc(a1-2)Gal(b1-4)GlcNAc(b1-2)Man(a1-6)]Man(b1-4)GlcNAc(b1-4)GlcNAc
Method in brief: as §1

[2] = target: Fuc(a1-2)Gal6S(b1-3)GlcNAc
Method in brief: as §1

[3] = target: Fuc(a1-2)[Gal(a1-3)]Gal(b1-3)GalNAc
Method in brief: as §1

[4] = target: Fuc(a1-2)[Gal(a1-3)]Gal(b1-3)GalNAc(b1-3)Gal(a1-4)Gal(b1-4)Glc
Method in brief: as §1

[5] = target: Fuc(a1-2)[GalNAc(a1-3)]Gal(b1-3)GalNAc(b1-3)Gal(a1-4)Gal(b1-4)Glc
Method in brief: as §1

[6] = target: Fuc(a1-2)[GalNAc(a1-3)]Gal(b1-4)GlcNAc(b1-3)Gal(b1-4)GlcNAc(b1-3)Gal(b1-4)GlcNAc
Method in brief: as §1

[7] = target: Fuc(a1-3)[Gal(b1-4)]GlcNAc(b1-2)Man(a1-3)[Fuc(a1-3)[Gal(b1-4)]GlcNAc(b1-2)Man(a1-6)]Man(b1-4)GlcNAc(b1-4)[Fuc(a1-6)]GlcNAc
Method in brief: as §1

[8] = target: Fuc(a1-3)[Gal(b1-4)]GlcNAc(b1-3)GalNAc
Method in brief: as §1

[9] = target: Gal(a1-3)Gal(b1-3)GlcNAc(b1-3)GalNAc
Method in brief: as §1

[10] = target: Gal(a1-3)Gal(b1-3)[Fuc(a1-4)]GlcNAc(b1-2)Man(a1-3)[Gal(a1-3)Gal(b1-3)[Fuc(a1-4)]GlcNAc(b1-2)Man(a1-6)]Man(b1-4)GlcNAc(b1-4)GlcNAc
Method in brief: as §1

[11] = target: Gal(a1-3)Gal(b1-4)GlcNAc(b1-6)GalNAc
Method in brief: as §1

[12] = target: Gal(b1-3)GlcNAc(b1-3)Gal(b1-3)GlcNAc
Method in brief: as §1

[13] = target: Gal(b1-3)GlcNAc(b1-3)Gal(b1-4)GlcNAc
Method in brief: as §1

[14] = target: Gal(b1-3)GlcNAc(b1-3)Gal(b1-4)GlcNAc(b1-2)[Gal(b1-3)GlcNAc(b1-3)Gal(b1-4)GlcNAc(b1-6)]Man(a1-6)[Gal(b1-3)GlcNAc(b1-3)Gal(b1-4)GlcNAc(b1-2)Man(a1-3)]Man(b1-4)GlcNAc(b1-4)[Fuc(a1-6)]GlcNAc
Method in brief: as §1

[15] = target: Gal(b1-3)GlcNAc(b1-3)Gal(b1-4)GlcNAc(b1-3)Gal(b1-4)GlcNAc(b1-2)[Gal(b1-3)GlcNAc(b1-3)Gal(b1-4)GlcNAc(b1-3)Gal(b1-4)GlcNAc(b1-6)]Man(a1-6)[Gal(b1-3)GlcNAc(b1-3)Gal(b1-4)GlcNAc(b1-3)Gal(b1-4)GlcNAc(b1-2)Man(a1-3)]Man(b1-4)GlcNAc(b1-4)[Fuc(a1-6)]GlcNAc
Method in brief: as §1

[16] = target: Gal(b1-3)GlcNAc(b1-3)Gal(b1-4)GlcNAc(b1-6)[Gal(b1-3)GlcNAc(b1-3)]Gal(b1-4)Glc
Method in brief: as §1

[17] = target: Gal(b1-3)[Neu5Ac(b2-6)]GalNAc
Method in brief: as §1

[18] = target: Gal(b1-4)GlcNAc(b1-2)Man(a1-3)Man(b1-4)GlcNAc(b1-4)GlcNAc
Method in brief: as §1

[19] = target: Gal(b1-4)GlcNAc(b1-2)[Gal(b1-4)GlcNAc(b1-4)]Man(a1-3)[GlcNAc(b1-4)][Gal(b1-4)GlcNAc(b1-2)[Gal(b1-4)GlcNAc(b1-6)]Man(a1-6)]Man(b1-4)GlcNAc(b1-4)GlcNAc
Method in brief: as §1

[20] = target: Gal(b1-4)GlcNAc(b1-3)Gal(b1-4)GlcNAc(b1-2)Man(a1-3)[Gal(b1-4)GlcNAc(b1-3)Gal(b1-4)GlcNAc(b1-2)Man(a1-6)]Man(b1-4)GlcNAc(b1-4)[Fuc(a1-6)]GlcNAc
Method in brief: as §1

[21] = target: Gal(b1-4)GlcNAc(b1-3)Gal(b1-4)GlcNAc(b1-2)[Gal(b1-4)GlcNAc(b1-3)Gal(b1-4)GlcNAc(b1-6)]Man(a1-6)[Gal(b1-4)GlcNAc(b1-3)Gal(b1-4)GlcNAc(b1-2)Man(a1-3)]Man(b1-4)GlcNAc(b1-4)GlcNAc
Method in brief: as §1

[22] = target: Gal(b1-4)GlcNAc(b1-3)Gal(b1-4)GlcNAc(b1-2)[Gal(b1-4)GlcNAc(b1-3)Gal(b1-4)GlcNAc(b1-6)]Man(a1-6)[Gal(b1-4)GlcNAc(b1-3)Gal(b1-4)GlcNAc(b1-2)Man(a1-3)]Man(b1-4)GlcNAc(b1-4)[Fuc(a1-6)]GlcNAc
Method in brief: as §1

[23] = target: Gal(b1-4)GlcNAc(b1-6)Gal(b1-4)GlcNAc
Method in brief: as §1

[24] = target: Gal(b1-4)GlcNAc(b1-6)[Gal(b1-4)GlcNAc(b1-3)]GalNAc
Method in brief: as §1

[25] = target: Gal3S(b1-4)[Fuc(a1-3)]Glc6S
Method in brief: as §1

[26] = target: Gal3S(b1-4)[Fuc(a1-3)]GlcNAc6S
Method in brief: as §1

B1: LlpA (Burkholderia cenocepacia) (protein)
chain: MGSSHHHHHHSSGLVPRGSHKILGSNETLSAGNVVYSDNGQYHLAMQTDGNLVVYGPTGAVWQSQTSGSGGNRAVMQGDGNLVIYRADNTAAWSSKTAHPGAFLAVQDDGNVVIYWPRPAWASNTSDPATQQSAESKYLASGSTMSAGQTVTVAQYMLVFQADGNLVLYKNGGNPIWSTGTQGKGATYAVMQSDGNFVIYAGSTALWSTKTNGANGAQLVLQSDGNLVIYAPTAAWSTKFGLVTAPTSTSTSNNGPGSGICVGVCPPHPLNGNPFSPVGVGTTGLGFPTPGYPGAAF
Fuc(a1-2)Gal
  glycan array binding signal (z-score): 1.82
[1]
  glycan array binding signal (z-score): -0.314
[2]
  glycan array binding signal (z-score): 0.167
[3]
  glycan array binding signal (z-score): 0.017
[4]
  glycan array binding signal (z-score): -0.361
[5]
  glycan array binding signal (z-score): -0.271
[6]
  glycan array binding signal (z-score): 1.26
[7]
  glycan array binding signal (z-score): 2.08
[8]
  glycan array binding signal (z-score): 0.159
[9]
  glycan array binding signal (z-score): -1.16
[10]
  glycan array binding signal (z-score): 1.1
[11]
  glycan array binding signal (z-score): 0.692
[12]
  glycan array binding signal (z-score): -0.418
[13]
  glycan array binding signal (z-score): -0.526
[14]
  glycan array binding signal (z-score): 1.84
[15]
  glycan array binding signal (z-score): 0.703
[16]
  glycan array binding signal (z-score): 1.7
[17]
  glycan array binding signal (z-score): -0.687
[18]
  glycan array binding signal (z-score): 1.84
[19]
  glycan array binding signal (z-score): 0.349
[20]
  glycan array binding signal (z-score): 2.46
[21]
  glycan array binding signal (z-score): 0.339
[22]
  glycan array binding signal (z-score): 1.91
[23]
  glycan array binding signal (z-score): -0.14
[24]
  glycan array binding signal (z-score): 1.6
[25]
  glycan array binding signal (z-score): 1.83
[26]
  glycan array binding signal (z-score): 0.427
